Source: PubChem BioAssay (NCI)
The panel holds about 83,000 compounds, 20% with a hit somewhere; the sample as a whole holds those more often.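 Treatment: one concentration, 48 hours, 96-well format. Scoring: percent growth, with anything below 10 considered active.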 A number with no mark means an inactive call. Active and inactive are the calls of the source.

Tests used:
Assay in all cases: NCI-60 one-dose screen, 48 h (100 = growth as untreated, 0 = no growth, -100 = all killed)
EKVX NSCLC = conditions: 10 µM
SN12C renal = conditions: 10 µM unless noted
UO-31 renal = conditions: 10 µM unless noted
TK-10 renal = conditions: 10 µM unless noted
ACHN renal = conditions: 10 µM unless noted
CAKI-1 renal = conditions: 10 µM unless noted
A498 renal = conditions: 10 µM unless noted
CCRF-CEM leukemia = conditions: 10 µM
MOLT-4 leukemia = conditions: 10 µM unless noted
SK-MEL-2 melanoma = conditions: 10 µM unless noted

Compound	growth (EKVX NSCLC)	growth (SN12C renal)	growth (UO-31 renal)	growth (TK-10 renal)	growth (ACHN renal)	growth (CAKI-1 renal)	growth (A498 renal)	growth (CCRF-CEM leukemia)	growth (MOLT-4 leukemia)	growth (SK-MEL-2 melanoma)
COc1cc(-c2nn(-c3ccc(NC(=O)c4ccc(Cl)c(C(F)(F)F)c4)cc3)cc2-c2ccncc2)ccc1Cl	24.3%	52.7%	16.3%	6.27% (active)	18.2%	-16.7% (active)	31.9%	6.52% (active)	3.94% (active)	
O=C(Nc1ccc(-n2cc(-c3ccncc3)c(-c3ccc(Cl)c(O)c3)n2)cc1)c1ccc(Cl)c(Cl)c1	61.8%	65.7%	14.8%	33%	38.4%	0.324% (active)	83.8%	40.2%	22.3%	
C=C(C)C(C(=O)OCC)(C(=O)OCC)C(C)C			100%		104%	105%	110%	98.2%	114%	121%
COc1cc(-c2nn(-c3ccc(NC(=O)Nc4cc(C(F)(F)F)cc(C(F)(F)F)c4)cc3)cc2-c2ccncc2)ccc1Cl	-1.64% (active)	17.3%	-7.1% (active)	-32.5% (active)	4.08% (active)	-12.5% (active)	-1.9% (active)	16.6%		
O=c1c2c(c3ccccc3n1-c1ccccc1)NC(=S)NC2c1ccc(Cl)cc1 (configuration not stated)	20%	50.1%	47.6%	10.8%	52.7%	33.2%	50.6%	7.43% (active)	25.4%	
CC1(C)N=C(N)N=C(N)N1c1cccc(CCCCOc2ccccc2)c1			84.2%	24%	35.1%	67.7%	49.7%	13.2%		70.7%
O=C1Nc2c(c(=O)n(-c3ccccc3)c3ccccc23)C(c2ccc(Cl)cc2)N1 (configuration not stated)	86.8%	76.3%	80.5%	54.8%	102%	101%	98.1%	79.5%		
COc1cc2cn3c4ccc(O)cc4[nH]c(=O)c3c2cc1OC	18.4%	37%	-32.2% (active)	-22.6% (active)	-26% (active)	-51.7% (active)	-20.6% (active)	5.83% (active)	-9.94% (active)	
O=Nc1ccc(O)c2ccccc12	32.7%	-50.1% (active)	38%	5.45% (active)	19.9%	14.1%	118%	5.22% (active)	59.3%	
COc1cc(OC)c(/C=C/c2ccc3ccccc3[n+]2C)c(OC)c1			65.9%		25.6%	68.4%	7.12% (active)		-50.3% (active)	-4.21% (active)
CC(C)(CNC1CCCCC1)OC(=O)c1ccccc1			77.2%	104%	108%	102%	103%	84.7%	93.8%	116%
COc1cc(-c2nn(-c3ccc(NC(=O)c4ccc(Cl)c(Cl)c4)cc3)cc2-c2ccncc2)ccc1Cl	73%	79.4%	36.3%	17.2%	74.1%	44.4%	81.4%	67.6%	28.7%	
CC(C)(C)c1ccc(OCCOC(=O)CBr)cc1	126%	116%	92.9%	109%	85.9%	107%	107%	56.2%	63%	
CC(O)CCC(C)[N+](=O)[O-] (configuration not stated)			93.5%	104%	109%	104%	105%	102%	102%	109%
CC(O)c1cc[cH-]c1.[Fe+2].c1cc[cH-]c1 (configuration not stated)			86.5%	96%	89.8%	88%	103%		89.3%	109%
CCCCCCCCCCCC(=O)OC(C)C(=O)Nc1ccccc1 (configuration not stated)				94.9%	87.6%	91.2%	103%		96.1%	97.6%
COc1ccc2c(c1)cn1c3ccc(O)cc3[nH]c(=O)c21	47.9%	40.2%	23.3%	13%	14.8%	22.2%	40.7%	18.5%	19.2%	

Compound	growth (EKVX NSCLC)	growth (SN12C renal)	growth (UO-31 renal)	growth (TK-10 renal)	growth (ACHN renal)	growth (CAKI-1 renal)	growth (A498 renal)	growth (CCRF-CEM leukemia)	growth (MOLT-4 leukemia)	growth (SK-MEL-2 melanoma)
CC(CCN1CCN(CCC(C)CC(C)(C)C)C1CC(C)CC(C)(C)C)CC(C)(C)C (configuration not stated)	82.6%	91.2%	66.2%	85.2%	90.4%	96.4%	112%	83.1%	88.7%	
CC(C)CCCCCOC(=O)c1ccccc1SSc1ccccc1C(=O)OCCCCCC(C)C	103%	105%	70.5%	136%	103%	97.3%	100%	70.9%	72.1%	
N#Cc1ccc(OCc2nc(N)nc(N)c2-c2ccc(Cl)c(Cl)c2)cc1			40.4%	40.9%	19.4%	13.9%	38.5%	18.5%		29.8%
CC(=O)N1CCN(CCNC(=O)n2cc(-c3ccncc3)c(-c3ccc(O)c(Cl)c3)n2)CC1	133%	102%	131%	87.2%	105%	136%	118%	95.8%	85.8%	
CC(=O)N1CCN(CCNC(=O)n2cc(-c3ccncc3)c(-c3cc(O)cc(Cl)c3)n2)CC1	112%	94.4%	72.9%	62.5%	76.9%	99%	93.1%	71.6%	67.3%	
O=C(OCC1CC2(Cl)C(Cl)=C(Cl)C1(Cl)C2(Cl)Cl)C1C(C(=O)OCC2CC3(Cl)C(Cl)=C(Cl)C2(Cl)C3(Cl)Cl)C2(Cl)C(Cl)=C(Cl)C1(Cl)C2(Cl)Cl (configuration not stated)			91.8%	105%	95.6%	90.8%				111%
CC(=O)N(N=O)c1ccc([N+](=O)[O-])cc1Cl		47.4%		130%	58.9%	100%		46.8%	58.4%	73.1%
Cc1ccc(NC(=O)CCl)cc1Cl		93.6%		103%	92.3%	90.8%	119%		81.8%	85.1%
CCN(CC)C(=O)C1(C)CCCC2(C)c3cc(OC(C)=O)ccc3CCC12 (configuration not stated)			54.4%	78.1%	80.7%	76.8%	83.9%		64.1%	80.3%
O=C1C=C(OCC=C(C(F)(F)F)C(F)(F)F)c2ccccc2C1=O		-15.1% (active)			1.45% (active)	4.75% (active)	80.9%	-33.9% (active)	-36.9% (active)	12.4%
Cc1cc2cn3c4ccc(O)cc4nc(N)c3c2cc1C	37.2%	44.6%	6.2% (active)	5.03% (active)	7.58% (active)	-4.28% (active)	21.1%	11.5%	5.17% (active)	
CC(Br)c1nc2ccccc2cc1C(N)=O (configuration not stated)		90.5%		96.8%	109%		94.7%	84.5%	86.4%	110%
O=C(/C=C/c1ccc(Cl)cc1)c1ccc(Cl)cc1			76.2%	78%	109%	75.7%	82.8%	66.9%	81%	97.2%
COC(=O)c1cc(=O)nc(N/N=C/c2ccccc2O)s1				112%	92.3%	79%			72.1%	97.9%
CC(C)C(=O)c1ccc(Cl)s1			79.1%		104%	107%	79.6%		97.4%	96.5%
C/C=C/C/C=C/[C@H](C)C[C@H](O)[C@@H]1C[C@@H]2O[C@H]2/C=C/[C@@H]2OC(C)(C)O[C@H]2/C=C/C[C@H](C)CC(=O)O1	67.2%	38.2%	5.37% (active)	18.8%	38.4%	19.2%	96.5%	24.7%	34.6%	
